Results from PubChem BioAssay (EPA / NIEHS).
Active and inactive are the calls of the source. How the source made its calls: active means hit-call score of the fitted dose curve at least 0.9, where 1 is the maximum; inactive means score below 0.9.

molecular target: Hepatocyte nuclear factor 6 (Homo sapiens) (UniProt Q9UBC0); assay: ATG_HNF6_CIS: Attagene CIS-FACTORIAL HepG2 Assay for human Hepatocyte Nuclear Factor 6 (HNF6) (AID 2282952); details: HepG2 Attagene cis-factorial HNF6 reporter transcription; actives raise or lower the signal
Sequence (Q9UBC0 whole entry, looked up): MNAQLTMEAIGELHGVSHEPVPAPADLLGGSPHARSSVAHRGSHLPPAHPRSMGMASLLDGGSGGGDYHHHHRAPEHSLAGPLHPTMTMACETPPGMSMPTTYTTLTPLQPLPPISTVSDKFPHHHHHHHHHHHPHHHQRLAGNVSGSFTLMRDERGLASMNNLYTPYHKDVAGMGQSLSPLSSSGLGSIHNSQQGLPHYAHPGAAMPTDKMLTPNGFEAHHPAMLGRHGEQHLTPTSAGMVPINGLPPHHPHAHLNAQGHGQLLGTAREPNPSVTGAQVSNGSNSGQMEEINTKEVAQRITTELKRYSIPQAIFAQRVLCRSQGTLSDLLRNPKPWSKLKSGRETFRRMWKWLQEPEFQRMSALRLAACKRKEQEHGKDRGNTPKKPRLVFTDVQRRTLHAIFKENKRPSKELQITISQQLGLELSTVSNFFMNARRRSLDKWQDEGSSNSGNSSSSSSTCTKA
Procedure: ATG_CIS is a cell-based, multiplexed-readout assay that uses HepG2, a human liver cell line, with measurements taken at 24 hours after chemical dosing in a 24-well plate.ATG_HNF6_CIS is one of 52 assay component(s) measured or calculated from the ATG_CIS assay. It is designed to make measurements of mRNA induction, a form of inducible reporter, as detected with fluorescence intensity signals by Reverse transcription polymerase chain reaction (RT-PCR) and Capillary electrophoresis technology.Data from the assay component ATG_HNF6_CIS was analyzed into 1 assay endpoint. This assay endpoint, ATG_HNF6_CIS, was analyzed with bidirectional fitting relative to DMSO as the negative control and baseline of activity. Using a type of inducible reporter, measures of mRNA for gain or loss-of-signal activity can be used to understand the reporter gene at the transcription factor-level as they relate to the gene ONECUT1. Furthermore, this assay endpoint can be referred to as a primary readout, because this assay has produced multiple assay endpoints where this one serves a reporter gene function. To generalize the intended target to other relatable targets, this assay endpoint is annotated to the dna binding intended target family, where the subfamily is homeobox protein.
Human liver HepG2 cells are transiently transfected with multiple reporter transcription units (MRTUs) in 6-well plates using FuGene 6 reagent (Roche; 3 ml FuGene/1 mg DNA). The MRTU constructs are regulated by a cis-regulating element (promoter). […] A major difference between the CIS and TRANS system is that in CIS activities of endogenous TFs are measured, whereas the TRANS assay evaluates changes in activities of exogenous, chimeric NR-Gal4 proteins. […] At the end of 24 hour incubation, total RNA was isolated using TriZol reagent (Invitrogen). The isolated RNA is then reverse-transcribed using oligo(dT) primer and Mo-MLV reverse transcriptase (Invitrogen) with DNAse I (Ambion) treatment for 30 min. The one-tenth of the produced cDNA was amplified by PCR using Taq DNA polymerase (Invitrogen) and two reporter sequence-specific primers. The PCR products were fluorescently labeled by primer extension with 6-arboxyfluorescein (6-FAM) 5'-labeled reporter sequence-specific primer (2 min at 95 C, 20 s at 68 C and 10 min at 72 C) and these products were digested with 5U of HpaI (New England Biolabs) for 2h at 37 C. The fragments were purified using Qiaquick PCR columns (Qiagen), analyzed on an ABI 3130xL genetic analyzer (Applied Biosystems) with peak positions identified by using a set of X-rhodamine (ROX)-labeled MapMarker1000 molecular weight standards (BioVentures). The raw capillary electrophoresis data was processed using Attagraph software (Attagene).

| Compound | outcome | AC50 |
| --- | --- | --- |
| C=CCOC(=O)CCC1CCCCC1 | inactive |  |
| O=C(O)c1ccc([N+](=O)[O-])cc1 | inactive |  |
| O=C1CCc2ccccc2O1 | inactive |  |
| C=C(C)[C@@H]1CCC2=CC(=O)C[C@@H](C)[C@]2(C)C1 | inactive |  |
| O=S(=O)(O)c1ccc(O)c2ncccc12 | inactive |  |
| CN(CCOc1ccc(CC2SC(=O)NC2=O)cc1)c1ccccn1 (stereo not given) | inactive |  |
| O=C(O)CCCCCCCC(=O)O | inactive |  |
| Nc1ccc(S(=O)(=O)O)c(N)c1 | inactive |  |
| CC(CN1c2ccccc2Sc2ccccc21)N(C)C (stereo not given) | inactive |  |
| O=c1oc(=O)c2cc3c(=O)oc(=O)c3cc12 | inactive |  |
| OCCCCCO | inactive |  |
| Cc1ccc(O)c(C(C)(C)C)c1 |  | 156 µM (active) |
| O=C(Nc1ccccc1)c1cc([N+](=O)[O-])ccc1Cl | inactive |  |
| NCCNCCN | inactive |  |
| CC1=CC(=O)NS(=O)(=O)O1 | inactive |  |
| CCCCCCOC(=O)CC | inactive |  |
| CCO[Si](CCCS)(OCC)OCC | inactive |  |
| COc1cc2ncnc(Nc3cccc(Cl)c3)c2cc1OC | inactive |  |
| CCC(=O)OCCC(C)CCC=C(C)C (stereo not given) | inactive |  |
| NCCOCCO | inactive |  |

| Compound | outcome | AC50 |
| --- | --- | --- |
| COc1cc(C(C)(C)C)c(O)c(C(C)(C)C)c1 | inactive |  |
| CC(C)(Oc1ccc(CCNC(=O)c2ccc(Cl)cc2)cc1)C(=O)O | inactive |  |
| CC(=O)OCC=Cc1ccccc1 | inactive |  |
| O=CCCc1ccccc1 | inactive |  |
| Clc1ccc(Cl)c(Cl)c1Cl | inactive |  |
| CC(C)[C@H]1CC[C@@H](C)CC1=O | inactive |  |
| O=C=NC1CCC(CC2CCC(N=C=O)CC2)CC1 (stereo not given) | inactive |  |
| O=c1cc(-c2ccccc2)oc2cc(O)cc(O)c12 | inactive |  |
| CCC(O)CO (stereo not given) | inactive |  |
| C[Si](O[Si](C)(C)C)O[Si](C)(C)C | inactive |  |
| O=C1NC(=O)c2ccccc21 | inactive |  |
| NC(=O)NC1NC(=O)NC1=O (stereo not given) | inactive |  |
| Nc1cc(N)cc(C(=O)O)c1 | inactive |  |
| Cc1c(N(C)C)c(=O)n(-c2ccccc2)n1C | inactive |  |
| CCn1c2ccccc2c2cc(N)ccc21 | inactive |  |
| COc1nc(C)nc(N)n1 | inactive |  |
| C[C@H]1C[C@@H]2[C@H]([C@@H](O)C[C@@]3(C)[C@H]2CC[C@]3(O)C(=O)CO)[C@@]2(C)C=CC(=O)C=C12 | inactive |  |
| CC(C)(C)C(=O)c1ccccc1 | inactive |  |
| O=C(O)c1cn(-c2ccc(F)cc2)c2cc(N3CCNCC3)c(F)cc2c1=O | inactive |  |
| CC1=CCC2C(C1)C2(C)C (stereo not given) | inactive |  |
